PubChem BioAssay (Tox21)
Where “and” joins values, the source holds several entries; their conditions need not be identical. Identical values can stand only once. Inconclusive results are not listed. Some structures have more than one record in an assay (separate samples or runs), and their calls can disagree. Calls of active or inactive are those of the source. Unless noted, calls come from the whole dose curve; as a rule, active = well fitted curve in the direction sought with a large enough effect in the repeat runs; inconclusive = weak or mixed curves; inactive = no such curve, though single readings can be large; an effect the other way counts as inactive or inconclusive.

Columns and labels:
[1] = qHTS assay to identify small molecule antagonists of the androgen receptor (AR) signaling pathway using the MDA cell line in the presence of 0.5 nM R1881 - cell viability counter screen (AID 1259242); note: nearly all actives have a fitted effect of over 45% in size; note: potency is the fitted concentration of half-maximal effect
Procedure, shortened: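 Live-cell protease activity was measured by CellTiter-Fluor fluorescence after 30 min. Before that, MDA-kb2 MMTV-luciferase cells had 16 hr at 37C without CO2, exposed to test compounds and 0.5 nM R1881 final.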

[2] = target: Androgen receptor (Homo sapiens) (UniProt P10275); assay: qHTS assay to identify small molecule antagonists of the androgen receptor (AR) signaling pathway using the MDA cell line in the presence of 0.5 nM R1881 (AID 1259243); note: nearly all actives have a fitted effect of over 50% in size; note: potency is the fitted concentration of half-maximal effect
Procedure, shortened: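 Luminescent reporter readout (ONE-Glo, 30 min, room temperature) after 16 hr co-treatment of MDA-kb2 cells with test compounds and 0.5 nM R1881 final, at 37C without CO2. The MMTV-driven luciferase responds to both AR and GR.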

[3] = qHTS assay to identify small molecule HDAC inhibitors (AID 1259364); note: nearly all actives have a fitted effect of over 45% in size; note: potency is the fitted concentration of half-maximal effect; for activity change, negative = inhibition: top concentration of the series differs between compounds
Procedure, shortened: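 Luminescence read after 30 min room-temperature HDAC-Glo incubation measures cellular class I/II HDAC activity. Compounds were applied for 2 hr at 37 C to HCT-116 wild-type cells seeded the day before.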

[4] = qHTS assay to identify small molecule HDAC inhibitors - cell viability counter screen (AID 1259365); note: nearly all actives have a fitted effect of over 50% in size; note: potency is the fitted concentration of half-maximal effect
Procedure, shortened: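 HCT-116 wild-type, overnight attachment; 2hr drug exposure, 37C; CellTiter-Glo luminescent ATP readout after 30min RT.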

[5] = qHTS assay to identify small molecule agonists of the sonic hedgehog signaling (Shh) pathway (AID 1259368; calls by dose curve;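 note: NIH/3T3-derived 3T3Gli1-Luc cells carrying a stable Gli1-driven firefly luciferase reporter; series mostly up to about 92 µM; nearly all actives have a fitted effect of over 15% in size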)
Procedure, shortened: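 Luminescence was read after 30 min at room temperature with luciferase reagent. Before that, 3T3Gli1-Luc cells (NIH/3T3 clone, stable Gli1-Luc reporter; 2,000/well) were exposed to compounds for 24 hr at 37C, 5% CO2, compounds being added 4 hr post-plating.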

[6] = qHTS assay to identify small molecule antagonists of the sonic hedgehog signaling (Shh) pathway (AID 1259369; calls by dose curve; note: nearly all actives have a fitted effect of over 45% in size; note: potency is the fitted concentration of half-maximal effect)
Procedure, shortened: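 Antagonist mode: compound added to 3T3 Gli1-Luc cells followed by conditioned-medium stimulation, 24 h at 37 C, 5% CO2. Inhibition taken as loss of Gli1-driven luciferase luminescence.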

[7] = target: Estrogen receptor (Homo sapiens) (UniProt P03372); assay: qHTS assay to identify small molecule antagonists of the estrogen receptor alpha (ER-alpha) signaling pathway using the BG1 cell line in the presence of 0.1 nM 17-beta-estradiol (AID 1259244); note: nearly all actives have a fitted effect of over 50% in size; note: potency is the fitted concentration of half-maximal effect
Procedure, shortened: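 Luciferase luminescence (ONE-Glo, 30 min at room temperature) was read after 22 hr at 37C exposure to compounds plus 17beta-estradiol at 0.1 nM final. Cells were VM7Luc4E2 with endogenous ER-alpha and an ERE-driven luciferase, pre-cultured 5 days in hormone-depleted medium.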

[8] = qHTS assay to identify small molecule agonists of the sonic hedgehog signaling (Shh) pathway - cell viability counter screen (AID 1259366); note: nearly all actives have a fitted effect of over 50% in size; note: potency is the fitted concentration of half-maximal effect
Procedure, shortened: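 Compounds in DMSO were pin-transferred onto 3T3 Gli1-Luc cells that had settled 4hr; plates then stood 24hr at 37C and 5% CO2. One hour before the end, CellTiter-Fluor was added and fluorescence recorded.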

[9] = qHTS assay to identify small molecule antagonists of the sonic hedgehog signaling (Shh) pathway - cell viability counter screen (AID 1259367); note: nearly all actives have a fitted effect of over 55% in size; note: potency is the fitted concentration of half-maximal effect
Procedure, shortened: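 Conditioned medium drove Shh signaling in 3T3 Gli1-Luc cells exposed to compounds at 37C and 5% CO2. Viability was determined from CellTiter-Fluor fluorescence, with reagent incubated 1 hr after 23 hr of treatment.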

[10] = qHTS assay to identify small molecule phospholipidosis (PLD) inducers (AID 1259344; active = well fitted curve in the direction sought with a large enough effect; an effect the other way counts as inactive or inconclusive)
Procedure, shortened: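 After 4 h attachment on collagen I, HepG2 cells were dosed with compound alongside LipidTOX Red, kept 24 h at 37 C, fixed, and imaged for lamellar phospholipid pits.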
% is set by controls: 0 for no effect and ±100 for the full control effect.

Estrogen receptor (Homo sapiens), sequence (P03372 whole entry, looked up): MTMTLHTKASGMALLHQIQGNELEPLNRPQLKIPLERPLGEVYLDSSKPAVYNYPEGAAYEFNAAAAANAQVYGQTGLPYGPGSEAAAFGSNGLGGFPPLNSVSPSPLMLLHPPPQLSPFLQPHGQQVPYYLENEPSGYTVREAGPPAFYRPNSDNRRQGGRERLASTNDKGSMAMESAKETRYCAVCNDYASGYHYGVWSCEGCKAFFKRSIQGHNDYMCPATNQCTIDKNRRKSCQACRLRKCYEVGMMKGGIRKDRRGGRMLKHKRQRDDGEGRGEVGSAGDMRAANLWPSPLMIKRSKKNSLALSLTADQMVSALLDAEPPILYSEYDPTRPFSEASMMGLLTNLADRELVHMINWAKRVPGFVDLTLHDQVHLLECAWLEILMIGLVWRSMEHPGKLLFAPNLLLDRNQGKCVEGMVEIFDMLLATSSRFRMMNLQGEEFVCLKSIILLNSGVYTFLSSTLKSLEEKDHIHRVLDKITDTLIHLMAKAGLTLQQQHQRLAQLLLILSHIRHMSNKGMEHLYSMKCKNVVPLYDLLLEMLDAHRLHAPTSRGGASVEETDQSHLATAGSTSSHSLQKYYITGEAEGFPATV
Androgen receptor (Homo sapiens), sequence (P10275 whole entry, looked up): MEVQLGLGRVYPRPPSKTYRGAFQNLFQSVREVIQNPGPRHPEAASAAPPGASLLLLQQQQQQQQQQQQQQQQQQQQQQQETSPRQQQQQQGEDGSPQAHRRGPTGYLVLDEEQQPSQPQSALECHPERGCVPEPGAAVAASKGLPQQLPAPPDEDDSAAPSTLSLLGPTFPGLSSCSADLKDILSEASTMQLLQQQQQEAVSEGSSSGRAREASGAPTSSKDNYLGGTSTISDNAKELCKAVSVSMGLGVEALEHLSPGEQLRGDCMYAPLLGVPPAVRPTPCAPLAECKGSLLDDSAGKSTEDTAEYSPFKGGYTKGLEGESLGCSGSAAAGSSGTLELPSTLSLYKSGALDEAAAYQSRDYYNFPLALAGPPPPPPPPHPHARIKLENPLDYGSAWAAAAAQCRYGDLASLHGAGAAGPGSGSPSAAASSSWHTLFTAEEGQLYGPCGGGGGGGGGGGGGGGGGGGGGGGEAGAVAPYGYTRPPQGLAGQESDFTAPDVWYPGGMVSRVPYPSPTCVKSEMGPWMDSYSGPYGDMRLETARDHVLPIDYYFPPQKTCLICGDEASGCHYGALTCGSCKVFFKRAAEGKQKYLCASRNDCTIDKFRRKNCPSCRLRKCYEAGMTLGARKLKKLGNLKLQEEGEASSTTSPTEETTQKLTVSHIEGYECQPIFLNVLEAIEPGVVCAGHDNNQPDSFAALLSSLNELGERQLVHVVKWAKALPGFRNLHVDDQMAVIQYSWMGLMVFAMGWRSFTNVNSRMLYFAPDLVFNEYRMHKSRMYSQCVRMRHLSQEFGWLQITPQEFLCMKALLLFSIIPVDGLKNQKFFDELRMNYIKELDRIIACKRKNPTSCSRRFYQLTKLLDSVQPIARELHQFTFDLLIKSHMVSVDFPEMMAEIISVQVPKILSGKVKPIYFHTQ

O=C(CCCCl)c1ccc(F)cc1
inactive: Potency [1] | Potency [2] | Potency [3] | Potency [4] | Potency [5] | Potency [6]

N#Cc1sc2c(=O)c3ccccc3c(=O)c=2sc1C#N
inactive: Potency [5]
active: Potency [1] 13.7 µM | Potency [2] 4.86 µM | Potency [7] 2.43 µM | Potency [3] 27.3 µM | Potency [4] 30.6 µM | Potency [8] 8.63 µM | Potency [9] 9.69 µM | Potency [6] 3.86 µM

COc1ccc2c(c1OC)C(=O)O[C@@H]2[C@H]1c2cc3c(cc2CCN1C)OCO3
active: Potency [8] 2.41 µM | Potency [9] 3.03 µM
inactive: Potency [1] | Potency [2] | Potency [3] | Potency [4] | Potency [5] | Potency [6]

CCCCCCCc1ccc(O)cc1
inactive: Potency [1] | Potency [7] | Potency [3] | Potency [4] | Potency [8] | Potency [5]
active: Potency [2] 27.3 µM

ClC1(Cl)C2(Cl)C3(Cl)C4(Cl)C(Cl)(Cl)C5(Cl)C3(Cl)C1(Cl)C5(Cl)C24Cl (stereo not drawn)
inactive: Potency [1] | Potency [2] | Potency [3] | Potency [4] | Potency [8] | Potency [5]

C[C@]12CC[C@H]3[C@@H](CCC4=CC(=O)CC[C@@H]43)[C@@H]1CC[C@@H]2OC(=O)CCc1ccco1
inactive: Potency [1] | Potency [2] | Potency [3] | Potency [4] | Potency [8] | Potency [5] | Potency [6]

Cc1ccc(C)c2ccccc12
inactive: Potency [1] | Potency [2] | Potency [3] | Potency [4] | Potency [8] | Potency [9] | Potency [5]

O=C1C2(Cl)C3(Cl)C4(Cl)C(Cl)(Cl)C5(Cl)C3(Cl)C1(Cl)C5(Cl)C24Cl (stereo not drawn)
inactive: Potency [3] | Potency [4] | Potency [5]
inactive and 65.7 µM (active): Potency [2]
active: Potency [1] 60.1 µM | Potency [9] 37.9 µM and 58.5 µM | Potency [6] 12 µM and 29.3 µM

O=S1OCC2C(CO1)C1(Cl)C(Cl)=C(Cl)C2(Cl)C1(Cl)Cl (stereo not drawn)
inactive: Potency [1] | Potency [7] | Potency [3] | Potency [4] | Potency [5]
active: Potency [2] 48.6 µM and 54.4 µM | Potency [9] 48.5 µM

CC(Cc1ccccc1)N(C)Cc1ccco1 (stereo not drawn)
inactive: Potency [1] | Potency [2] | Potency [3] | Potency [4] | Potency [8] | Potency [9] | Potency [5] | Potency [6]

CC(C)=CC1C(C(=O)OC(C#N)c2cccc(Oc3ccccc3)c2)C1(C)C (stereo not drawn)
inactive: Potency [1] | Potency [2] | Potency [3] | Potency [4] | Potency [8] | Potency [9] | Potency [5] | Potency [6]

Cc1ccccc1OP(=O)(Oc1ccccc1C)Oc1ccccc1C
inactive: Potency [1] | Potency [7] | Potency [3] | Potency [4] | Potency [8] | Potency [5]
active: Potency [2] 48.8 µM

CCC[CH2][Sn]([CH2]CCC)([CH2]CCC)[O][Sn]([CH2]CCC)([CH2]CCC)[CH2]CCC
inactive: activity change, negative = inhibition [3] 2.24% [at 8.39 µM] | activity change [5] -10.2% [at 8.39 µM, stronger effect = higher value]
active: Potency [1] 0.533 µM | Potency [2] 0.189 µM | Potency [7] 0.377 µM | Potency [8] 0.212 µM | Potency [9] 0.377 µM | Potency [6] 0.212 µM

Brc1cccc(-c2ccccc2)c1
inactive: Potency [1] | Potency [7] | Potency [3] | Potency [4] | Potency [8] | Potency [9] | Potency [5] | Potency [6]

ClSC(Cl)(Cl)Cl
inactive: Potency [1] | Potency [7] | Potency [3] | Potency [4] | Potency [8] | Potency [9] | Potency [5] | Potency [6]

CNC(=O)/C=C(\C)OP(=O)(OC)OC
inactive: Potency [1] | Potency [7] | Potency [3] | Potency [4] | Potency [8] | Potency [9] | Potency [5] | Potency [6]

CC(C)c1c(CN(C)C(C)Cc2ccccc2)n(C)n(-c2ccccc2)c1=O (stereo not drawn)
inactive: Potency [1] | Potency [7] | outcome [10] | Potency [3] | Potency [8] | Potency [9] | Potency [5] | Potency [6]

c1ccc2nc(N3CCNCC3)ccc2c1
inactive: Potency [1] | Potency [7] | outcome [10] | Potency [3] | Potency [4] | Potency [9] | Potency [5]

O=[N+]([O-])c1ccc(CCl)cc1
inactive: Potency [1] | Potency [7] | Potency [3] | Potency [4] | Potency [8] | Potency [9] | Potency [5] | Potency [6]

COP(=S)(OC)Oc1ccc([N+](=O)[O-])c(C)c1
inactive: Potency [1] | Potency [7] | Potency [3] | Potency [4] | Potency [8] | Potency [5]

CCN(CC)CCc1c[nH]c2ccccc12
inactive: Potency [1] | Potency [7] | outcome [10] | Potency [3] | Potency [4] | Potency [8] | Potency [9] | Potency [5]
active: Potency [6] 50.9 µM

CC(O)C(=O)[O][Hg][c]1ccccc1 (stereo not drawn)
active: Potency [1] 6.11 µM | Potency [7] 8.63 µM | Potency [3] 4.33 µM | Potency [4] 4.33 µM | Potency [8] 0.969 µM | Potency [9] 1.22 µM | Potency [6] 0.0306 µM
inactive: Potency [5]

CCC1(CC)C(=O)N=C(O)NC1=O
inactive: Potency [1] | Potency [7] | Potency [3] | Potency [4] | Potency [8] | Potency [9] | Potency [5]

CC[N+]1(CC)CCC(OC(=O)C(O)(c2ccccc2)c2ccccc2)C1 (stereo not drawn)
inactive: Potency [1] | Potency [7] | Potency [3] | Potency [4] | Potency [8] | Potency [9] | Potency [5] | Potency [6]

COP(=S)(NC(C)C)Oc1ccc(C)cc1[N+](=O)[O-] (stereo not drawn)
active: Potency [7] 17.2 µM
inactive: Potency [1] | Potency [3] | Potency [4] | Potency [8] | Potency [9] | Potency [5] | Potency [6]
